This note sets out measurements from PubChem BioAssay AID743269 (The Scripps Research Institute Molecular Screening Center, 2014).

The structures appear in SMILES notation. About 2,400 (0.65%) of roughly 370,000 compounds were called active. The entries come from a sample that favours actives as a whole. Unmarked numbers belong to inactive results.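 Rule for the calls: active = inhibition above the screen-wide mean plus 3 SD (cut at about 13% in these data); inactive = the rest.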

The assay deals with HIV-1 integrase (with human LEDGF/p75). Nature of the assay: blockers of LEDGF/p75-dependent integrase strand transfer – biochemical, TR-FRET, high throughput, primary screen (AID 743269).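 Note: signal is the Cy5 over europium emission ratio at 671 and 618 nm; 0% = plate median of compound wells.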 The settings on record: TR-FRET IN-LEDGF/p75 DNA integration, Eu/Cy5; at 3.7 µM; hits give high values. For orientation: TR-FRET usually uses a lanthanide donor and a delayed reading to cut background.
The inhibition is the drop in the measured response relative to a control, in per cent. With `COC(=O)C12C=C3CC(c4ccccc4)=C3C(=O)N1Cc1[nH]c3ccccc3c1C2` (stereo not given), the inhibition is -0.02%.

Regarding `CC1C(=O)N(Cc2cn(Cc3ccco3)nn2)CCS(=O)(=O)N1Cc1ccc(-c2cccc(CO)c2)cc1` (stereo not given), the inhibition is 1.97%.

Consider `CC(C)CNc1cccc2c1S(=O)(=O)N(Cc1cn(Cc3ccc(Cl)cc3)nn1)Cc1ccccc1O2`, for which the inhibition was 4.9%. In the case of `CCN(CC)CCCC(C)n1c2nc(=O)[nH]c(=O)c-2nc2cc(Cl)ccc21` (stereo not given) it was 19.5% (active); in that of `CCCCOCCCNC(=O)C[C@H]1C[C@@]2(C(=O)OC)C(=C[C@H](C(C)(C)C)O[C@@H]2C)N(CCc2ccc(OC)c(OC)c2)C1=O`, 2.16%; in that of `CN1CCN(C(=O)/C(=C\c2cccs2)NC(=O)c2cccs2)CC1`, -1.57%. `O=C(CC1(O)C(=O)N(CN2CCOCC2)c2ccccc21)c1ccccc1` (stereo not given): the inhibition is 3.55%. In the case of `O=C(OCC(=O)N1CCN(c2ccccc2)CC1)c1ccc([N+](=O)[O-])s1` it was 16.4% (active). In the case of `Cc1ccnc(NS(=O)(=O)c2ccc(NC(=O)c3ccc(S(=O)(=O)N4CCOCC4)cc3)cc2)n1` it was -0.6%; in that of `Cc1cc(=O)[nH]c(SCC(=O)Nc2ccc(Cl)cc2C)n1`, 0.96%. Consider `CC(C(=O)Nc1ccccc1-c1ccccc1)N1CCOCC1` (stereo not given), for which the inhibition was -2.51%. In the case of `CC1(C(=O)NS(=O)(=O)c2ccc(C#N)cc2)CCN1C(=O)c1ccc(C2CCCCC2)cc1` (stereo not given) it was -1.93%; in that of `CC(=O)O[C@@]1(C(C)=O)CCC2[C@H]3C=C(C)C4=CC(=O)CC[C@@]4(C)C3CC[C@]21C` (stereo not given in full), -5.1%. Regarding `c1ccc(C2=Nc3cccc4cccc(c34)N2)cc1`, the inhibition was 15.3% (active).

For `CCc1ccccc1NC(=O)CSc1nnc(-c2cccs2)o1`, the inhibition is 1.45%. In the case of `C=CCN1C(=O)[C@H](CC(=O)NCCCN2CCCC2=O)[C@@]2(C(=O)OCC)CCCC=C12` it was -3.27%; in that of `O=C1CC(c2ccc3c(c2)OCO3)N=C2N(CC3CC3)C/C(=C/c3ccccc3)N12` (stereo not given), -0.65%. In the case of `O=S1(=O)c2c(cccc2N2CC[C@H](O)C2)O[C@@H]2CCN1C2` it was 1.21%; in that of `CCOc1c(Br)cc(/C=C2\C(=O)N(CCC#N)N=C2C)cc1OC`, 36% (active); in that of `COc1ccc(OC)c(NC(=O)CSc2nc(-c3ccccc3)cc(=O)[nH]2)c1`, 2.74%.

Regarding `CC(CCN1CCC(C(O)(c2ccccc2)c2ccccc2)CC1)Oc1ccc(C(F)(F)F)cc1` (stereo not given), the inhibition was -3.25%. In the case of `CC(=O)c1ccc(OCC(=O)N(C)C2CCS(=O)(=O)C2)cc1` (stereo not given) it was 1.55%; in that of `O=C(Nc1cc(Cl)cc(Cl)c1)OCCN1CCCC12CCC(c1ccccc1)CC2` (stereo not given), -0.23%. In the case of `CN(Cc1ccc(F)cc1)C(=O)CN1C(=O)c2ccccc2S1(=O)=O` it was 18% (active); in that of `C=CCN1[C@@H](Cc2ccccc2)COc2cccc(N3CCSCC3)c2S1(=O)=O`, 1.03%; in that of `O=C(CO/N=C/c1ccccc1O)NNC(=O)c1ccccc1Cl`, 3.91%. Take `Oc1cc(O)c2c(c1)OC(c1ccc(O)c(O)c1)C(O)C2` (stereo not given): the inhibition was 17.4% (active).

Take `CCc1c(-c2ccccc2)nc(N)c(C#N)c1-c1cccs1`: the inhibition was 0.5%. In the case of `COc1ccc(C2CC=C(C(=O)O)C(c3ccccc3F)N2S(=O)(=O)c2ccc(C)cc2)cc1OC` (stereo not given) it was -2.7%. As for `CC(=O)Nc1ccc(OC[C@@H](O)CN2CCC(C(O)(c3ccccc3)c3ccccc3)CC2)cc1`, the inhibition was -1.09%.
